Source: PubChem BioAssay
HCV inh: HCV inhibition; Huh7.5.1 HCVcc-Cre infection, luciferase reporter, 44 h; Potency, µM (top dose mostly 41.8 µM), actives largely listed as inhibitors; 3.4% of 340,000 active
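Antiviral activity was scored by luciferase reporter output from cells infected with HCVcc-Cre (~0.5 moi) in presence of compound, 44 h infection period, cells seeded 1,000/well 4 h prior.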
Vaccinia mCherry: inhibitors of vaccinia virus infection (mCherry reporter signal); 0.63% of 310,000 active; AID 720579; Potency, µM (series often up to 36.5 µM), usual class: inhibitors; Vaccinia virus mCherry reporter infection, fluorescence; calls by dose curve; tested in A549 cells; further: nearly all actives have a fitted effect of over 35% in size
FMDV inh: blocks foot and mouth disease virus; FMDV antiviral cell-based qHTS; Potency, µM (highest dose often 57.9 µM), hits mostly inhibitors; 1.2% of 410,000 active; AID 1159524; calls by dose curve; tested in HEK293T cells; further: read-out not given here; nearly all actives have a fitted effect of over 45% in size
HCMV antiviral: blocks human cytomegalovirus replication. HFF cells, HCMV-luciferase reporter, 72 h; hits give low values. activity change, negative = inhibition, % at 57.5 µM. 4.5% of 410,000 active. AID 1259415; in the data active means activity change below about -60%; inconclusive means no clear call, values can overlap the other calls; inactive means above about -39%
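Steps: HFFs plated, 16 h 37C; compounds added; HCMV-luciferase added to MOI 1 PFU/cell; 72 h 37C; OneGlo reagent, 5 min room temperature; luminescence read, normalized to controls.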
Vaccinia Venus: vaccinia inhibition (Venus reporter); Vaccinia virus Venus reporter expression, fluorescence; Potency, µM (titrated, usually from 36.5 µM), actives largely listed as inhibitors; 0.46% of 330,000 active; AID 720580; calls by dose curve; tested in A549 cells; further: nearly all actives have a fitted effect of over 30% in size
Sm TGR block: S. mansoni TGR enzyme inhibition | Q962Y6 | purified TGR, DTNB reduction, TNB absorbance 405 nm | Potency, µM (titrated, usually from 114 µM), usual class: inhibitors | 3% of 360,000 active; further: nearly all actives have a fitted effect of over 60% in size
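Kinetic colorimetric format: TGR-catalysed, NADPH-driven DTNB reduction monitored via TNB absorbance. Enzyme dispensed at 20 nM; compound exposure 15 min at room temperature before reaction start.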
HCV confirm: HCV inhibition, cherry-pick confirmation; shares compounds with HCV inh; HCVcc-Cre infectious virus cell assay, luciferase, inhibition; Potency, µM (highest dose often 41.8 µM), most hits filed as inhibitors; 78% of 640 active; further: nearly all actives have a fitted effect of over 80% in size
HCV cytotox: toxic to HCV host cells, flagging false HCV inhibitors; 22% of 640 active; HCV host cell line cytotoxicity counterscreen; shares compounds with HCV inh; Potency, µM (doses to about 41.8 µM), hits mostly inhibitors; AID 720576;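 further: 44 h compound exposure; nearly all actives have a fitted effect of over 55% in size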
Numbers stand for hits; . = inactive; ? = inconclusive; / = no result shown; [ ] = another dose, or the depositor's remark. Most compounds without a hit are left out; they make up all but 9.3% or so of the library. Unless noted, the call rests on the fitted dose curve; in most records, active means well fitted curve in the direction sought with a large enough effect; inconclusive means small, poorly fitted or top-dose-only effect, or another doubt; inactive means no such curve, though single readings can be large; an effect the other way counts as inactive or inconclusive.

SMILES	HCV inh	Vaccinia mCherry	FMDV inh	HCMV antiviral	Vaccinia Venus	Sm TGR block	HCV confirm	HCV cytotox
O=C(Nc1ccc2c(c1)OCCO2)C1c2ccccc2OCC(=O)N1Cc1ccccc1 (stereo not drawn)	/	.	.	.	.	/	/	/
Cc1cccc(CS(=O)(=O)c2ncc(Cl)c(C(=O)Nc3c(C)cccc3C)n2)c1	6.31µM	/	.	?	/	7.08µM	9.95µM	28µM
COC(=O)c1ccc(C2NC(=O)c3ccccc3O2)cc1 (stereo not drawn)	.	.	.	.	.	.	/	/
CCOC(=O)[C@]12CCCC=C1N(Cc1ccco1)C(=O)[C@H](CC(=O)N1CCN(C(=O)C3CC3)CC1)C2	/	.	.	.	.	/	/	/
Cc1ccc2sc(N(CCCN(C)C)C(=O)c3ccc(Br)s3)nc2c1C	7.08µM	?	.	.	.	.	?	.
COc1ccc(CNC(=O)CS(=O)Cc2nc(-c3ccccc3C)oc2C)cc1 (stereo not drawn)	.	.	.	.	.	?	/	/
Oc1ccccc1N=Nc1nc(-c2ccccc2)c(-c2ccccc2)[nH]1	3.55µM	?	28.2µM	-107.0	?	.	7.91µM	.
O=C(Nc1cc(Cl)cc(Cl)c1)c1ccc(F)c(S(=O)(=O)N2CCN(c3ccccc3F)CC2)c1	/	.	.	.	.	.	/	/
CN(CC(=O)Nc1ccccc1C(F)(F)F)C(=O)CSCc1ccc(Cl)c(Cl)c1	?	.	.	.	.	.	/	/
CC1CCCC(C)N1CCCNC(=O)c1ccc2nc(N3CCOCC3)sc2c1 (stereo not drawn)	.	.	.	.	.	.	/	/
CC[C@]1(O)CC(O[C@@H]2CC(N(C)C)C(O)C(C)O2)c2c(cc3c(c2O)C(=O)c2c(O)ccc(O)c2C3=O)C1C(=O)OC (stereo partly drawn)	/	.	.	/	.	/	/	/
CC[n+]1c(/C=C2\Sc3ccccc3N2C)ccc2cccc(C)c21	2.82µM	14.1µM	4.47µM	-101.0	.	/	2.5µM	2.5µM
COc1ccc(CCNC(=O)c2cc3c(=O)n4ccccc4nc3n(C3CCCCC3)c2=N)cc1	7.94µM	/	?	.	/	.	14.1µM	.
Cc1ccc(C(=O)c2c3ccc([N+](=O)[O-])cc3[n+]([O-])n2CCCN)cc1	7.94µM	?	.	.	14.1µM	35.5µM	7.05µM	.
CCC(=O)Nc1cc2c(cc1C(=O)CC)OCCO2	5.62µM	.	.	.	.	.	12.5µM	.
COc1ccc(NC(=S)N2CCCC(c3nc4ccc(C)cc4[nH]3)C2)cc1 (stereo not drawn)	5.01µM	/	.	.	/	.	0.0353µM	.
CC(C)(c1cc(Cl)c(O)c(CN2CCOCC2)c1)c1cc(Cl)c(O)c(CN2CCOCC2)c1	3.16µM	.	.	.	.	/	6.28µM	.
O=C1/C(=C/c2cccnc2)N=C2CCCCCN12	.	/	.	.	/	.	/	/
N=c1c(S(=O)(=O)c2ccc(Br)cc2)cc2c(=O)n3ccccc3nc2n1C1CCCCC1	?	/	.	.	/	.	14.1µM	.
CCc1ccc(C(=O)c2cn(CC(=O)Nc3cc(F)ccc3F)c3nc(C)ccc3c2=O)cc1	/	.	.	.	.	.	/	/
CCCCn1c(SCc2nc3ccccc3s2)nc2cc(S(N)(=O)=O)ccc21	?	.	.	.	?	.	17.7µM	.
CCOC(=O)c1c(NC(=S)NCc2ccccc2)sc2c1CCN(C(=O)OCC)C2	?	.	.	.	.	.	/	/
CCOC(=O)c1sc(NC(=O)c2cccnc2)c(C#N)c1C	.	.[1.46 µM]	.	.	.	.	/	/
O=C(c1cc(Cl)nc2ccccc12)N1CCCCC1	.	.	/	.	.	.	/	/
CCOc1ccccc1NC(=O)/C=C/c1ccccc1[N+](=O)[O-]	?	.	.	.	.	.	?	.
SMILES	HCV inh	Vaccinia mCherry	FMDV inh	HCMV antiviral	Vaccinia Venus	Sm TGR block	HCV confirm	HCV cytotox
CCc1nnc(NC(=O)c2ccc(OC)cc2OC)s1	8.91µM	.	/	.	.	.	.	.
COc1ccccc1-c1nn2c(-c3ccc(C(C)(C)C)cc3)nnc2s1	/	/	/	/	/	.	/	/
Cc1cc(C)cc(-n2c(C)c3c(C)nnc(C)c3c2C)c1	2.24µM	.	.	.	.	.	11.2µM	.
COc1ccc(OC)c(NC(=O)Cc2csc(NC(=O)Nc3ccccc3OC)n2)c1	8.91µM	.	?	.	.	.	9.95µM	.
COc1ccc(-c2csc(NC(=O)C3CSC4(C)CCC(=O)N34)n2)c(OC)c1 (stereo not drawn)	8.91µM	?	.	.	?	.	28µM	.
O=C(N/N=C/c1cccc([N+](=O)[O-])c1)c1c[nH]c2ccccc12	.	.	.	.	.	.	/	/
Fc1ccc(CNc2ncnc3nc[nH]c23)cc1	/	.	/	/	.	/	/	/
COc1cccc([C@@H]2CC=C(C(=O)O)[C@H](c3ccc(Cl)cc3)N2S(=O)(=O)c2ccc(C)cc2)c1	.	.	.	.	.	.	/	/
Cc1n[nH]c(=O)c2c(NC(=O)CSc3nnnn3-c3ccccc3)oc(C)c12	.	.	.	.	.	.	/	/
CCc1ccc(Nc2ncc3c(n2)CC(c2ccc(OC)cc2)CC3=O)cc1 (stereo not drawn)	3.98µM	/	.	-64.1	/	.	?	.
O=C1c2ccccc2S(=O)(=O)c2cc(N3CCC(C(=O)N4CCCCC4)CC3)ccc21	.	.	.	.	.	/	/	/
Cc1nnsc1C(=O)NC1CCCc2c1cnn2-c1ccc(C(C)(C)C)cc1 (stereo not drawn)	1.58µM	/	?	-76.4	/	.	3.15µM	5.6µM
CN(C)c1ccc(C2CC(=O)C=C(Nc3ccccc3N)C2)cc1 (stereo not drawn)	.	.	.	.	.	.	/	/
COc1cccc(/C=C/C(=O)OCC(=O)Nc2nnc(-c3ccccc3)o2)c1OC	.	.	.	.	.	/	/	/
CSc1ccc(CN2CCN(Cc3ccc([N+](=O)[O-])cc3)CC2)cc1	?	.	?	.	.	.	3.96µM	7.05µM
COc1cccc(CNC(=O)CSc2nnc(C)c3c(C)n(-c4ccccc4)nc23)c1OC	/	.	?	.	.	.	/	/
O=[N+]([O-])c1ccccc1Oc1ccc(S(=O)(=O)N2CCOCC2)cc1	7.94µM	/	?	.	/	.	?	.
O=C(Cn1cc([N+](=O)[O-])cn1)N1CCc2ccccc21	.	.	/	.	.	.	/	/
CN(C)S(=O)(=O)c1cccc(C(=O)NC2CCSc3ccccc32)c1 (stereo not drawn)	.	.	.	.	.	.	/	/
COc1ccc(CCNC(=O)c2cc3c(=O)n4ccccc4nc3n(CCCN3CCOCC3)c2=N)cc1	8.91µM	/	.	?	/	.	15.8µM	.
COc1ccc(Cl)cc1NC(=O)C(C)OC(=O)C1=NNC(=O)CC1 (stereo not drawn)	?	/	.	.	/	.	?	.
COc1ccc(OC)c(/C=N/NC(=O)CC(=O)NC2CCCCC2)c1	.	.	.	.	.	.	/	/
CN1CCN(/N=C/c2ccc(-c3ccc([N+](=O)[O-])cc3Cl)o2)CC1	8.91µM	.	.	?	.	/	?	.
